Assay outcomes: PubChem, National Center for Advancing Translational Sciences (NCATS)
HT1080NT lethal: kills 2HG-producing HT-1080-NT fibrosarcoma cells | 1.6% of 360,000 active | HT-1080-NT fibrosarcoma viability, CellTiter-Glo ATP luminescence, 48 h | Potency, µM (doses to about 46.1 µM), actives largely listed as cytotoxic;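 also: NT is the 2HG producing partner of a matched IDH1 knockdown line; nearly all actives have a fitted effect of over 55% in size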
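Viability of the 2HG-overproducing fibrosarcoma line after 48 hours of compound exposure at 37 degrees C was determined by luminescence with CellTiter-Glo, and concentration-effect curves were then fitted and categorized.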
TDP1 cell CPT: DT40-hTDP1 cell growth loss with CPT. 12% of 420,000 active. Potency, µM (highest dose often 46.2 µM), usual class: inhibitors. chicken DT40 Tdp1-/-;hTDP1 cells + 20 nM CPT, ATP luminescence, 48 h; also: nearly all actives have a fitted effect of over 55% in size
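Chicken DT40 Tdp1-/- cells stably complemented with human TDP1 were seeded at 400 cells/well in medium containing 20 nM camptothecin, exposed to pin-transferred compounds, and grown at 37 °C for at least 48 hr. Viability was read as ATP luminescence.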
HT1080 IDH1KD tx: toxicity to HT-1080 IDH1 knockdown cells (counter line); HT-1080 IDH1 knockdown viability, ATP luminescence, 48 h; Potency, µM (highest dose often 46.1 µM), usual class: cytotoxic; 2% of 360,000 active; AID 686971
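In this qHTS, HT-1080 cells depleted of IDH1 are exposed for 48 h at 37 °C to compound titrations. Toxicity is scored from CellTiter-Glo luminescence, with DMSO as full viability and medium alone as none.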
ALOX12 inh: ALOX12 (human) lipoxygenase inhibition | P18054 | purified 12hLO, xylenol orange hydroperoxide absorbance | Potency, µM (titrated, usually from 108 µM), usual class: inhibitors | 1.1% of 580,000 active | AID 1671190
Target sequence (P18054 whole entry, looked up): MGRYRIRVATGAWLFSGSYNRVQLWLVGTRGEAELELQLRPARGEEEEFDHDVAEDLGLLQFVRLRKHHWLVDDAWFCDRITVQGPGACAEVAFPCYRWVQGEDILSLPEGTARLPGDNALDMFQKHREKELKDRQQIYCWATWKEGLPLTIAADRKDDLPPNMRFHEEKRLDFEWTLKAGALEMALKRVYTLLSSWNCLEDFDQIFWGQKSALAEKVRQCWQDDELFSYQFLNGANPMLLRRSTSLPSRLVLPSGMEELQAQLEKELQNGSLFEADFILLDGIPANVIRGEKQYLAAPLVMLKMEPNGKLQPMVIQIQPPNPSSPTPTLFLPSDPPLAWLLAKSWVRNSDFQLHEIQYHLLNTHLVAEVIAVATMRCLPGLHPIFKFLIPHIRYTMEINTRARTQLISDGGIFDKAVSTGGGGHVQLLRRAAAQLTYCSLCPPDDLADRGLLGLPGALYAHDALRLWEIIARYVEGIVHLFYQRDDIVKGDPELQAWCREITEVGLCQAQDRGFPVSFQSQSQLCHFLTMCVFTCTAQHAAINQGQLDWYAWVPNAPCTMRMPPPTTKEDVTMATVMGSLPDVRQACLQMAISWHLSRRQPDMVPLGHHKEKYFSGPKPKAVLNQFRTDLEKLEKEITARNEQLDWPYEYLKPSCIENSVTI
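Purified human 12hLO (150 nM final) in 25 mM Hepes, 0.01% Triton X-100, pH 7.0 was preincubated 15 min at room temperature with compound. Then 40 uM arachidonic acid was added, 30 min. Hydroperoxide was read by Fe-XO absorbance ratio 573/405 nm.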
IL1B secr inh: inflammasome signaling inhibition, IL-1 beta readout. 4.7% of 360,000 active. activity change, % at 57.5 µM. THP-1 LPS/ATP IL-1B secretion, AlphaLISA, 16 h; hits give low values; in the data active = activity change below about -50%; inconclusive = mostly about -30% to -49%
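THP-1 cells pretreated 1 hr with compounds (up to 57.5 uM final), then stimulated with LPS (250 ng/mL final) plus ATP (1.25 mM final); secreted IL-1B measured by AlphaLISA after 16 hr, decreased signal indicating inhibition.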
TDP1 cell noCPT: qHTS for Inhibitors of human tyrosyl-DNA phosphodiesterase 1 (TDP1): qHTS in cells in absence of CPT; DT40 Tdp1-/- hTDP1 cells, no CPT, ATP luminescence, 48 h; Potency, µM (doses to about 46.2 µM), hits mostly inhibitors; 15% of 420,000 active; AID 686978, 2013; also: nearly all actives have a fitted effect of over 55% in size
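Growth of hTDP1-complemented DT40 Tdp1-knockout cells is measured by ATP luminescence after at least 48 hr compound exposure at 37 °C, with DMSO substituting for the 20 nM CPT used in the parallel screen.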
Hits are given with their value; i = inactive; ? = inconclusive; nt = not tested or not shown; ! = repeats disagree; [ ] = dose if it differs, or a comment. Shown is part of a subset that was picked to be rich in hits. Unless noted, calls follow the shape of the dose curve; as a rule, active = well fitted curve in the direction sought with a large enough effect; inconclusive = small, poorly fitted or top-dose-only effect, or another doubt; inactive = no such curve, though single readings can be large; an effect the other way counts as inactive or inconclusive.

SMILES | HT1080NT lethal | TDP1 cell CPT | HT1080 IDH1KD tx | ALOX12 inh | IL1B secr inh | TDP1 cell noCPT
CC(C)(O)c1cn(C[C@H]2CC3CCN2C[C@@H]3C(=O)Nc2nccs2)nn1 (some centres not stated) | nt | nt | nt | i | nt | nt
Fc1cccc(CC2CCOC3(CCNCC3)C2)c1 (configuration not stated) | nt | nt | nt | i | nt | nt
COc1cc(CC2C(=O)N(C)C(=O)N(C)C2=O)ccc1OCc1ccccc1 | i | ? | i | i | i | i
CN1CCC(c2c[nH]c3ccccc23)C1 (configuration not stated) | i | i | i | i | ? | ?
Cc1cccc(C)c1OCC(=O)Nc1ccc(Cl)cc1C(=O)c1ccccc1 | nt | i | nt | i | nt | i
O=C1CN=C(c2ccccc2)c2cc([N+](=O)[O-])ccc2N1 | i | i | i | i | -78 | i
O=C(Nc1ccc2oc(-c3ccccc3F)nc2c1)c1ccc2c(c1)OCCO2 | 13µM | 10µM | ? | i | -54 | 15µM
O=C(NCc1cccnc1)c1ccc(COc2ccc3c(c2)CCC3)o1 | ? | 18µM | ? | i | i | ?
O=C(CCc1nc(C2=CCN(Cc3cccc(Cl)c3)CC2)no1)Nc1ccccc1F | nt | 15µM | nt | i | nt | 12µM
COc1ccc(OC)c(C(O)C(C)N)c1 (configuration not stated) | i | i | i | i | i | i
COC(=O)C1=C(c2ccc(F)cc2OCc2ccccc2)C[C@@H]2CC[C@H]1N2C(=O)NCc1ccccc1 | i | ? | i | i | ? | ?
c1ccc(CCNCC2CCCO2)cc1 (configuration not stated) | nt | nt | nt | i | nt | nt
Cc1ccccc1N1C(=O)NC(=O)/C(=C/c2ccc(N3CCOCC3)o2)C1=O | i | i | i | ? | nt | i
COC(=O)C1=C(c2ccc(-c3ccccc3)c(F)c2)C[C@@H]2CC[C@H]1N2C(=O)NC(C)C | i | 13µM | i | i | i | 18µM
CCCc1nnc(N2C[C@H]3COc4ccccc4C[C@@]3(C(=O)O)C2)s1 | nt | nt | nt | i | nt | nt
COc1cccc(N2C(=O)NC(=O)/C(=C/c3ccc4c5c(cccc35)CC4)C2=O)c1 | nt | nt | nt | 40µM | nt | nt
Cc1c2cnn(CC(=O)N3CCC4(CC3)OCCO4)c(=O)c2c(C)n1Cc1ccc(F)cc1 | i | i | i | i | i | ?
N#Cc1cccc(NC(=O)NC[C@H]2C[C@@H]3CCN2C[C@@H]3CN2CCN(c3ccccn3)CC2)c1 | nt | nt | nt | i | nt | nt
CCOc1ccc(-c2cn3c(n2)sc2cc(C(=O)N4CCCC(C)C4)ccc23)cc1 (configuration not stated) | nt | 10.3µM | nt | i | nt | 6.51µM
Cc1cccc(N2C(=O)/C(=C/c3ccc(N4CCN(C)CC4)o3)C(=O)NC2=S)c1C | i | i | i | 45µM | i | i
NC(Cc1ccc(F)cc1)c1ccccc1 (configuration not stated) | nt | nt | nt | i | nt | nt
COc1ccccc1CNC(=O)[C@H]1CN2CC[C@H]1C[C@@H]2Cn1cc(C2(O)CCCC2)nn1 | nt | nt | nt | i | nt | nt
Cc1ccc(CNC(=O)c2ccc(CSc3nc4ccncc4n3Cc3ccc(C)cc3)cc2)cc1 | nt | 5.2µM | nt | i | nt | 8.2µM
c1ccc(CNCCc2c[nH]c3ccccc23)cc1 | i | i | i | ? | i | i
O=c1[nH]cnc2nc(-c3ccc(N(CCCl)CCCl)cc3)[nH]c12 | ? | ? | 0.65µM | i | i | ?
SMILES | HT1080NT lethal | TDP1 cell CPT | HT1080 IDH1KD tx | ALOX12 inh | IL1B secr inh | TDP1 cell noCPT
COC(=O)C1=C(c2ccccc2)C[C@@H]2CC[C@H]1N2C(=O)NC1CCCCC1 | i | ? | i | i | i | ?
O=C1CN=C(c2ccccc2)c2ccccc2N1 | i | i | i | i | i | i
CCc1ccc(CNCCc2c[nH]c3ccccc23)cc1 | i | ? | i | 0.891µM! | -52.4 | 25.9µM
CCc1ccc(Nc2nc3c(S(=O)(=O)c4ccc(C)cc4)nnn3c3ccsc23)cc1 | nt | 3.7µM | nt | i | nt | 3.7µM
O=C(c1ccccc1)c1ccccc1N=Cc1c(O)[nH]c(=O)[nH]c1=O | i | i | i | i | i | i
Nc1cc(C(=O)Nc2ccc(Cl)cc2)ccc1N1CC2CC(C1)c1cccc(=O)n1C2 (configuration not stated) | i | 21µM | i | ? | i | 10µM
O=C(Nc1ccc(Cl)cc1)OC1CN2CCC1CC2 (configuration not stated) | i | i | i | ? | -52 | i
CC(=O)N1c2ccc(S(=O)(=O)NCC3CCC(C(=O)Nc4cc(C)cc(C)c4)CC3)cc2CC1C (configuration not stated) | nt | 21µM | nt | i | nt | 16µM
COc1ccc(-c2cc3c(cn2)CN(C)CCN3)cn1 | nt | nt | nt | i | nt | nt
COc1ccccc1CNC(=O)CN1CCCC1=O | nt | nt | nt | i | nt | nt
COc1ccc(N2C(=O)/C(=C/c3ccc(C)o3)C(=O)NC2=S)c(OC)c1 | i | 21µM | i | ? | i | ?
CC1CCCC(C)N1/N=C/c1c[nH]c2ccc(Br)cc12 (configuration not stated) | 21µM | ? | ? | ? | -93 | ?
Cc1cc(N2CCNC[C@H]2C)ccc1N1CCN[C@H](C)C1 | nt | nt | nt | 40µM | nt | nt
O=c1oc2ccccc2cc1-c1cn2cc(Cc3ccc(F)cc3)sc2n1 | nt | 5.17µM | nt | i | nt | 2.06µM
CCC(OC(C)=O)C(CC(C)NC)(c1ccccc1)c1ccccc1 (configuration not stated) | nt | 22µM | nt | nt | nt | 25µM
Cc1c(C(=O)N2CCC3(CC2)OCCO3)sc2ncnc(N3CCc4ccccc4C3)c12 | i | 16µM | ? | i | i | 23µM
Cc1ccc(-n2nc3c(=O)n(CC(=O)Nc4ccccc4F)nc(C)c3c2C)c(C)c1 | nt | ? | nt | ? | nt | 18.4µM
CCOc1ccc(CC(=O)N2CCC3(CC2)c2nccn2-c2ccccc2CN3C)cc1 | nt | nt | nt | i | nt | nt
CN1CCN(C(=O)COc2ccc3ccccc3c2)CC1 | i | i | i | i | i | i
CNC(C)c1ccc(F)cc1 (configuration not stated) | nt | nt | nt | i[12.5 µM] | nt | nt
COc1ccc(OCC(=O)N2CCCC(N3CCN(c4ccccc4C)CC3)C2)cc1 (configuration not stated) | i | 16.4µM | i | i | i | 20.6µM
COC(=O)c1ccc(CN2CCN(Cc3ccccc3)CC2)cc1 | i | i | i | ? | i | i
